# According to PMC5540273 (PLoS ONE, 2017):
# System: CSNK1A1L
# Details: concentration: 1 μM, replicates: in singlicate; n = 1
# 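Note: KINOMEscan kinase panel screen.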
row,SMILES,%Inh
1,CC(=O)N1CCN(c2ccc(Nc3nccc(-c4sc(C(C)C)nc4-c4cccc(NS(=O)(=O)c5cccc(Cl)c5)c4)n3)cn2)CC1 [GSK1660437],0%
2,Cl.Cl.NCC(C(=O)Nc1cc(Br)c(-c2ccnc3[nH]ccc23)s1)c1ccccc1 (centres unmarked) [GSK1269851],19%
3,CC(C)(C)c1ccc2nccc(Nc3cccc(O)c3)c2c1 [GW856795],0%
4,NCCCC(NC(=O)c1cc(Br)c(-c2ccnc3[nH]ccc23)s1)c1ccccc1.O=C(O)C(F)(F)F.O=C(O)C(F)(F)F (centres unmarked) [GSK1287544],59%
5,Cl.c1ccc(-c2ccc3c(Nc4ccc5[nH]ncc5c4)ccnc3c2)nc1 [GW440137],0%
6,c1ccc(Oc2ccc(Nc3ccnc4cc(-c5ccc(CNCCN6CCOCC6)o5)ccc34)cc2)nc1 [GW567145],0%
7,O=C(Nc1cccc(Oc2ccc3nc(NC(=O)C4CC4)cn3n2)c1)c1ccccc1C(F)(F)F,0%
8,CC(C)c1nc(-c2cccc(NS(=O)(=O)c3c(F)cccc3F)c2F)c(-c2ccnc(Nc3ccc(N4CCOCC4)nc3)n2)s1 [GSK2008607],0%
9,Nc1ncc(-c2cccnc2)c2scc(-c3ccc4c(c3)CCN4C(=O)Cc3ccccc3)c12 [GSK683281],21%
10,Cn1cc(-c2ccc3c(c2)CCN3C(=O)Cc2cccc(F)c2)c2c(N)ncnc21 [GSK2603358],5%
11,Cl.NC(=O)c1cccc(Nc2nccc(Nc3ccc(Oc4c(Cl)cccc4Cl)c(Cl)c3)n2)c1 [GW659009],0%
